The structures appear in SMILES notation. “And” between values parts separate entries of the source, which are not always exact repeats. Identical values can stand only once. ± gives the standard deviation of the averaged measurements.
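Further: TDF denotes transformed human dermal fibroblasts of mesenchymal origin.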

The experiment relates to HCC1569. Briefly: cell number relative to DMSO (% of DMSO); higher = more cells (less growth inhibition / toxicity). The note with it: concentration: 10 µM; 24 h. The essentials: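 H1.0 nuclear intensity or cell number is expressed as percent of the plate control, with the median of replicates taken. HCC1569 and TDF cells were treated with compounds at 10 µM for 24 h at 37 °C, in triplicate, then fixed and immunostained for H1.0 with DAPI as a nuclear stain. HCC1569 values were smoothed to correct for positional effects.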
Molecule `CCCCCCCCCCCCCCCCCCCCCC(=O)O` [Docosanoic acid] returned a cell number of 101.
With `O=C(CCN1CCN(C(=O)OCc2cc(Cl)cc(Cl)c2)CC1)c1ccc2[nH]c(=O)oc2c1` the figure was 70.5.
In the case of `N[C@@H](Cc1ccc(O)c(I)c1)C(=O)O` [3-Iodo-L-tyrosine] it was 108; in that of `CNCCC=C1c2ccccc2CCc2ccccc21.Cl` [Nortriptyline hydrochloride], 88.9.
With `COc1ccc(/C=C2\COc3ccc(C)cc3C2=O)cc1O` the figure was 58.1; with `CC(C)(O)CCC(O)C(C)(O)C1CCC2(O)C3=CC(=O)C4CC(O)C(O)CC4(C)C3CCC12C` (stereo not given), 102; with `CCCNC(C)C(=O)Nc1ccccc1C.Cl` (stereo not given) [Prilocaine hydrochloride], 103.
For the molecule `CN(C)c1ccc(C=C2C(=O)Nc3ccccc32)cc1`, the cell number was 95.9 and 109 and 98.8.
With `CCC(CO)Nc1nc(NCc2ccc(-c3ccccn3)cc2)c2ncn(C(C)C)c2n1` [CR8, (S)-Isomer] the figure was 52.6; with `CCC(C)SSc1ncc[nH]1` (stereo not given) [2-(sec-butyldisulfanyl)-1H-imidazole], 83.7.
Molecule `CN1CCC(=C2c3ccccc3C=Cc3ccccc32)CC1` [Cyproheptadine] registered a cell number of 100.
In the case of `CCn1cc(C(=O)O)c(=O)c2cc(F)c(N3CCNCC3)nc21` [Enoxacin] it was 105; in that of `CCCCC(=O)O[C@]1(C(=O)CO)[C@@H](C)C[C@H]2[C@@H]3CCC4=CC(=O)C=C[C@]4(C)[C@@]3(F)[C@@H](O)C[C@@]21C`, 96.4; in that of `CCN(Cc1ccccc1)C(=O)Cn1c(=O)n(C)c2cnc(-c3ccccc3)nc21`, 75.1.
In the case of `NC(=O)N1c2ccccc2CC(=O)c2ccccc21` [Oxcarbazepine] it was 103; in that of `Cc1nc(Nc2ncc(C(=O)Nc3c(C)cccc3Cl)s2)cc(N2CCN(CCO)CC2)n1` [Dasatinib], 45.9.
With `COc1ccc(-c2coc3cc(O)ccc3c2=O)cc1` [Formononetin] the figure was 104.
The molecule `CCCCCC(O)CC(=O)CCc1ccc(O)c(OC)c1` (stereo not given) [Gingerol] registered a cell number of 99.3.
In the case of `CN(C)c1ccc(C2Nc3ccc4ccccc4c3C3=C2C(=O)CC(C)(C)C3)cc1Br` (stereo not given) it was 91.7.
In the case of `CN1Cc2c(N)cccc2C(c2ccccc2)C1.O=C(O)C=CC(=O)O` (stereo not given) [Nomifensine maleate] it was 102; in that of `O=C1CCC(c2ccc(-n3ccnc3)cc2)=NN1` [Imazodan], 95.5.
With `NC(C(=O)O)C1CC1C(=O)O` [(2S,1'S,2'S)-2-(carboxycyclopropyl)glycine] the figure was 105.
In the case of `COC1(NC(=O)CSCC#N)C(=O)N2C(C(=O)[O-])=C(CSc3nnnn3C)CSC21.[Na+]` (stereo not given) [Cefmetazole sodium], the cell number amounted to 101.
Consider `NCCCCN=C(N)N.O=S(=O)(O)O` [Agmatine sulfate], for which the cell number came to 106.
With `C=C1C(=O)C23C(O)C1CCC2C12COC3(O)C(O)C1C(C)(C)CCC2O` (stereo not given) [Rubescensin A] the figure was 90.8; with `Cl.c1ccc2nc(C3=NCCN3)ccc2c1` [BU224 hydrochloride], 101; with `CCC1(O)CC2CN(CCc3c([nH]c4ccccc34)C(C(=O)OC)(c3cc4c(cc3OC)N(C)C3C(O)(C(=O)OC)C(OC(C)=O)C5(CC)C=CCN6CCC43C65)C2)C1` (stereo not given) [Vinblastine], 53.6.
With `CCCCCC=CCC(O)C=Cc1cccc(CC(O)CCCCO)n1` (stereo not given) the figure was 98.7 ± 2; with `CN1CCN(CCC=C2c3ccccc3Sc3ccc(S(=O)(=O)N(C)C)cc32)CC1.Cl` [Thiothixene hydrochloride], 95.
Take `CC(C=CC1=C(C)CCCC1(C)C)=CC=CC(C)=CC(=O)Nc1ccc(O)cc1` [4-Hydroxyphenylretinamide]: the cell number worked out at 89.9.
In the case of `CCN1CCCC1CNC(=O)c1c(OC)ccc(Br)c1OC` (stereo not given) [Remoxipride] it was 101.
The molecule `COc1ccccc1N1CCN(CCN(C(=O)c2ccc(F)cc2)c2ccccn2)CC1.Cl.Cl` [p-MPPF dihydrochloride] came in with a cell number of 99.7.
With `C=CCn1c(=O)c2c(nc(-c3ccc(S(=O)(=O)O)cc3)n2C)n(C)c1=O` [1-Allyl-3,7-dimethyl-8-p-sulfophenylxanthine] the figure was 102; with `C[N+](C)(C)CCCCCC[N+](C)(C)C.[Cl-].[Cl-]` [Hexamethonium dichloride], 98.
In the case of `COc1ccc2c3c1OC1CC(O)C=CC31CCN(C)C2` (stereo not given) [Galanthamine] it was 101.

The values above are taken from the supplement of paper PMC7156485.
